The source of these data is ChEMBL document CHEMBL1961873, “Compounds: GSK PKIS; Assays: Nanosyn kinase panel” (2012).

Assay [1] deals with Sphingosine kinase 1 (Homo sapiens) (UniProt Q9NYA1). To be noted: at 1 µM.
The target in assay [2] is T1, Sphingosine kinase 2 (Homo sapiens) (UniProt Q9NRA0).
T1 sequence (whole entry): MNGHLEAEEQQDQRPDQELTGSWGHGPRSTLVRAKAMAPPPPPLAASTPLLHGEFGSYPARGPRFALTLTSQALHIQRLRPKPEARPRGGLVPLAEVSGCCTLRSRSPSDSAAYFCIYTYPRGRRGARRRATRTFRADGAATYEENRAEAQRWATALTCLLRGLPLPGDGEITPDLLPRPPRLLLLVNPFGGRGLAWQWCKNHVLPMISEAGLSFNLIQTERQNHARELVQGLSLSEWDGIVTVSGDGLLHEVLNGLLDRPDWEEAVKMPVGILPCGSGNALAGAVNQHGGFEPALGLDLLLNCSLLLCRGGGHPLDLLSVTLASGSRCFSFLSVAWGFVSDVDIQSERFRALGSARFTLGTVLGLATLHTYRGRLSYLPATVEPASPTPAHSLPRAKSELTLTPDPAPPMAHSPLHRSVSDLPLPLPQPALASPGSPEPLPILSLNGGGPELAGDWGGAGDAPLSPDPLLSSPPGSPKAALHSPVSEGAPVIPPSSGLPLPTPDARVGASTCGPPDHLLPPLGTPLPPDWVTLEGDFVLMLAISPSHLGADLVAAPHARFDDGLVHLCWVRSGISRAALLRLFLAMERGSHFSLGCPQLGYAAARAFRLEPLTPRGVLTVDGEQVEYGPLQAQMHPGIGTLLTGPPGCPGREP
Conditions: at 0.1 µM.

For assay [3], the target named is T1, Sphingosine kinase 2 (Homo sapiens). To be noted: at 1 µM.
For assay [4], the target named is Casein kinase II subunit alpha (Homo sapiens) (UniProt P68400). Conditions: at 0.1 µM.
For assay [5] the target is unchanged. Conditions: at 1 µM.
Assay [6] concerns the target T2, Inhibitor of nuclear factor kappa-B kinase subunit alpha (Homo sapiens) (UniProt O15111).
T2 sequence (whole entry): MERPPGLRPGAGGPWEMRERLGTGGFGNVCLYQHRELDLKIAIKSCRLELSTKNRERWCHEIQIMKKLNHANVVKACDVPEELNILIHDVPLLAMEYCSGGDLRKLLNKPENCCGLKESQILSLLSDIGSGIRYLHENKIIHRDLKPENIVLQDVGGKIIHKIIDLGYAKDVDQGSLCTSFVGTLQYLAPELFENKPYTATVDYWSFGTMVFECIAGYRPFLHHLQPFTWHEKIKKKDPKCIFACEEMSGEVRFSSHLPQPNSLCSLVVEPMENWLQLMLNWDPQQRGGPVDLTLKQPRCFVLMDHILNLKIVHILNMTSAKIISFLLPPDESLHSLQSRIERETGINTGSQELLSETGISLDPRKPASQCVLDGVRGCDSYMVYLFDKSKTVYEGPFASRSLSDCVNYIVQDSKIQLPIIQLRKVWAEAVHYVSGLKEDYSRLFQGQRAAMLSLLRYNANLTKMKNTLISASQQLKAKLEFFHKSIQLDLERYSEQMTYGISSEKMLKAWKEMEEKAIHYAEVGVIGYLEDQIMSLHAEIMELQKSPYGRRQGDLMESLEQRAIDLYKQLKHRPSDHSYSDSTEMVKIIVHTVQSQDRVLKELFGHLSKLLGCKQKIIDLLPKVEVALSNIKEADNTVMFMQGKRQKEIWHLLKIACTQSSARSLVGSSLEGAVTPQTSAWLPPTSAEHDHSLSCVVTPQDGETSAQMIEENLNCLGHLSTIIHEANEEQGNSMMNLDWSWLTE
Conditions: at 0.1 µM.

Assay [7] addresses T2, Inhibitor of nuclear factor kappa-B kinase subunit alpha (Homo sapiens). Conditions: at 1 µM.
In assay [8] the target is T3, Inhibitor of nuclear factor kappa-B kinase subunit beta (Homo sapiens) (UniProt O14920).
T3 sequence (whole entry): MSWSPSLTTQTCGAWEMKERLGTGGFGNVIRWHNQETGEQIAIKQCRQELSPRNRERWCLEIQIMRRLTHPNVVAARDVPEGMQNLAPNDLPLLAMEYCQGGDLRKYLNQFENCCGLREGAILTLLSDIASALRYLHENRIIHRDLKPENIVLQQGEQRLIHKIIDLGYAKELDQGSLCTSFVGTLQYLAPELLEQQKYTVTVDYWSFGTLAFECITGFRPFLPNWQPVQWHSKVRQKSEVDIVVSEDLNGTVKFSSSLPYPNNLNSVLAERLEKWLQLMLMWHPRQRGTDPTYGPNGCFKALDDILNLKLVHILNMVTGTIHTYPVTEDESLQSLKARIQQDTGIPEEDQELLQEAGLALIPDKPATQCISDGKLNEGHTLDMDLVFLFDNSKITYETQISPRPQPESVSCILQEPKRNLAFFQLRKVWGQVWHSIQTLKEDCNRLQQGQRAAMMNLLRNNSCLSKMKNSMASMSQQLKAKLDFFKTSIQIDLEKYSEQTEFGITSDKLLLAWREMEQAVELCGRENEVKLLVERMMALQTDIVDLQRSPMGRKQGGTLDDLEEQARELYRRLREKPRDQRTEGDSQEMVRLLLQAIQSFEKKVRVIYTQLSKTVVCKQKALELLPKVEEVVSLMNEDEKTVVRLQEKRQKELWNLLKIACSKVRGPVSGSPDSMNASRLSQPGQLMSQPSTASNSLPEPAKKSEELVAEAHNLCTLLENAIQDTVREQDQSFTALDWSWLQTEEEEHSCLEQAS
To be noted: at 0.1 µM.

For assay [9], the target named is T3, Inhibitor of nuclear factor kappa-B kinase subunit beta (Homo sapiens). To be noted: at 1 µM.
Assay [10] concerns the target T4, Inhibitor of nuclear factor kappa-B kinase subunit epsilon (Homo sapiens) (UniProt Q14164).
T4 sequence (whole entry): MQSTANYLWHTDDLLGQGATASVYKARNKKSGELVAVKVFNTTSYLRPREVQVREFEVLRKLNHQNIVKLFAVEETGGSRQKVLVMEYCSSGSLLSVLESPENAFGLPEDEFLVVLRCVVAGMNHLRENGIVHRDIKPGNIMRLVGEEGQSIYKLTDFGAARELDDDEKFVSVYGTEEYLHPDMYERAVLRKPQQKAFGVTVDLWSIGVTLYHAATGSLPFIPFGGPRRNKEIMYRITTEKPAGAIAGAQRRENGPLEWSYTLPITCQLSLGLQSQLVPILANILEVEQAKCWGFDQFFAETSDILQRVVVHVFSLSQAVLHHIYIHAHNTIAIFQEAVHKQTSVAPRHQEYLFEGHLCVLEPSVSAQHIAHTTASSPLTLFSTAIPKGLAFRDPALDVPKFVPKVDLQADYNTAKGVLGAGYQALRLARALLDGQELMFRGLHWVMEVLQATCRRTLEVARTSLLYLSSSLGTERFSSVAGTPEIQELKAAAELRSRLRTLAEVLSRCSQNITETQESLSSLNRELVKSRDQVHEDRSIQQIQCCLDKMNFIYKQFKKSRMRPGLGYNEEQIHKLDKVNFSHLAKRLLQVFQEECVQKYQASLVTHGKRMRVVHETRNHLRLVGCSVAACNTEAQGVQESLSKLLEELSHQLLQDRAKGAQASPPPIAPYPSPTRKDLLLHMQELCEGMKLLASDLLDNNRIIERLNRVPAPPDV
To be noted: at 0.1 µM.

In assay [11] the target is T4, Inhibitor of nuclear factor kappa-B kinase subunit epsilon (Homo sapiens). To be noted: at 1 µM.
Assay [12] deals with T5, Serine/threonine-protein kinase Nek1 (Homo sapiens) (UniProt Q96PY6).
T5 sequence (whole entry): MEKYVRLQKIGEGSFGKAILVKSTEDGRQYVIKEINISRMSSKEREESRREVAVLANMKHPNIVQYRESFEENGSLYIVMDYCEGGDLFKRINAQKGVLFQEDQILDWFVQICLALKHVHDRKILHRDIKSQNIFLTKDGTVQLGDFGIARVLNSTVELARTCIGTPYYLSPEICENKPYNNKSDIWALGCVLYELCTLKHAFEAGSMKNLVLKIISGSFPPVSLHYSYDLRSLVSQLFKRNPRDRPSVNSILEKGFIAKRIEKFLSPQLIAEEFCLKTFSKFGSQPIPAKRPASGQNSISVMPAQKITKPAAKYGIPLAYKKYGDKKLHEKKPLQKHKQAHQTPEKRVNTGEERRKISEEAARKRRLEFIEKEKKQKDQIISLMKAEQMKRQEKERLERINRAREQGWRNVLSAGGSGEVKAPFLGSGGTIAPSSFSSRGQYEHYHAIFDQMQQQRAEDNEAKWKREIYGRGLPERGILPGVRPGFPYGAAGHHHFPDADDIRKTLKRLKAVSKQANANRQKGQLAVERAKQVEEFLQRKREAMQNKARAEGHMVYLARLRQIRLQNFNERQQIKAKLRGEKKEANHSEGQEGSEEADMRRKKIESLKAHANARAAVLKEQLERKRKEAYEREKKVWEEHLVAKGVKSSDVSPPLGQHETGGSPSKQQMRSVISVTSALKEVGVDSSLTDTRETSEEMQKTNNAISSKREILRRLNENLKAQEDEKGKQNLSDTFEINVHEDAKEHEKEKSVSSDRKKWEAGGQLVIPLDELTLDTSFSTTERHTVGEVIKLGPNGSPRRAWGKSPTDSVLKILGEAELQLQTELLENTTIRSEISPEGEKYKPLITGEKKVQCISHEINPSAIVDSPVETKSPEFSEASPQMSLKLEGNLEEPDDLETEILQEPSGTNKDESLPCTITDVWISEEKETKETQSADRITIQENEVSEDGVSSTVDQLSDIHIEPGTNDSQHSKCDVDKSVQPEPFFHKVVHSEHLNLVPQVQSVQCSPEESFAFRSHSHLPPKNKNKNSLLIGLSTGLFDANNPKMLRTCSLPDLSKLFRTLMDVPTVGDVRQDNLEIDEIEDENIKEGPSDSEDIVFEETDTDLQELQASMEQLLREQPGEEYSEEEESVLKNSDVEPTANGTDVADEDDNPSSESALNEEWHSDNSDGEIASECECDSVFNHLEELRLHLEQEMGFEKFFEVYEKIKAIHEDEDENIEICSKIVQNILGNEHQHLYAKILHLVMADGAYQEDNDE
Conditions: at 0.1 µM.

In assay [13] the target is T5, Serine/threonine-protein kinase Nek1 (Homo sapiens). Conditions: at 1 µM.
For assay [14], the target named is T6, Serine/threonine-protein kinase Nek2 (Homo sapiens) (UniProt P51955).
T6 sequence (whole entry): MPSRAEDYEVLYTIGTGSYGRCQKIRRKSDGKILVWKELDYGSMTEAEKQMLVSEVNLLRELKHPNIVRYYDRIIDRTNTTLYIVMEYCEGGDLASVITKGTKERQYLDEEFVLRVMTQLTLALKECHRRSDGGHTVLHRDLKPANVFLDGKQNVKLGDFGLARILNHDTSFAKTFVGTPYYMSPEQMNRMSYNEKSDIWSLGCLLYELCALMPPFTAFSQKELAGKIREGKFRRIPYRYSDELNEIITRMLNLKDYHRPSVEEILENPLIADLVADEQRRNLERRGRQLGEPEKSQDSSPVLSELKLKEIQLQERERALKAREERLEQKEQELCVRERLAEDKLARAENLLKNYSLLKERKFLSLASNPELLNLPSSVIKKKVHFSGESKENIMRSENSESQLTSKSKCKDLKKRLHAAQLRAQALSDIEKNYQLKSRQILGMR
To be noted: at 0.1 µM.

Assay [15] addresses T6, Serine/threonine-protein kinase Nek2 (Homo sapiens). To be noted: at 1 µM.
The target of assay [16] is Serine/threonine-protein kinase Nek6 (Homo sapiens) (UniProt Q9HC98). Conditions: at 0.1 µM.
The target is the same in assay [17]. Conditions: at 1 µM.
In assay [18] the target is Serine/threonine-protein kinase Nek7 (Homo sapiens) (UniProt Q8TDX7). Conditions: at 0.1 µM.
Assay [19] has the same target. Conditions: at 1 µM.
Assay [20] concerns the target T7, Serine/threonine-protein kinase Nek9 (Homo sapiens) (UniProt Q8TD19).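 Also: reported value is the mean percent inhibition of NEK9.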
T7 sequence (whole entry): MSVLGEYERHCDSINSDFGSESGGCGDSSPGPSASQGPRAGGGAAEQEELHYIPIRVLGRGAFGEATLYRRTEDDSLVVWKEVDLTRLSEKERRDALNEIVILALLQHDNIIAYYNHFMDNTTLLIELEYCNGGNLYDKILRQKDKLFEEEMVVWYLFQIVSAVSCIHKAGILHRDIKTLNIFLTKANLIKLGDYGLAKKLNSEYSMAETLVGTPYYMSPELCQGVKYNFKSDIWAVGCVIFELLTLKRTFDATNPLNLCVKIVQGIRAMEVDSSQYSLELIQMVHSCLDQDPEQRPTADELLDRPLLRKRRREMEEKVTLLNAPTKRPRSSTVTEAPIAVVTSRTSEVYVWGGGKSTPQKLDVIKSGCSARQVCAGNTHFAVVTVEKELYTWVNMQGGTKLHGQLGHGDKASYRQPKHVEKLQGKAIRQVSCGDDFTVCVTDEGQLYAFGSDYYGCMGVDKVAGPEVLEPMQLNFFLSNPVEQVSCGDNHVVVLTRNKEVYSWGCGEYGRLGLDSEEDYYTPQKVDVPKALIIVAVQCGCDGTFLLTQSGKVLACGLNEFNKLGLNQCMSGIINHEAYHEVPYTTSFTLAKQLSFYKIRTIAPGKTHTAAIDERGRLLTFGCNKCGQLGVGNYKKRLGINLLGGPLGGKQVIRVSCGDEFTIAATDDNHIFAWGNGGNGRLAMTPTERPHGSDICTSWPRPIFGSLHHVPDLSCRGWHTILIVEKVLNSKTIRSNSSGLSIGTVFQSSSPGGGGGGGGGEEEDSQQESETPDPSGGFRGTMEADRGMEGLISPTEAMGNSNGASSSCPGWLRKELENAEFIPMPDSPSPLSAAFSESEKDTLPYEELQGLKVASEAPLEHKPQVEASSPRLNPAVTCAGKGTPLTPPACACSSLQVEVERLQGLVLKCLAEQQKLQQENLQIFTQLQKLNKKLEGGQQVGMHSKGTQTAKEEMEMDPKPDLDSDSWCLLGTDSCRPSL
Conditions: at 0.1 µM.

Sequence of Serine/threonine-protein kinase Nek7 (Homo sapiens) (Q8TDX7 whole entry, looked up): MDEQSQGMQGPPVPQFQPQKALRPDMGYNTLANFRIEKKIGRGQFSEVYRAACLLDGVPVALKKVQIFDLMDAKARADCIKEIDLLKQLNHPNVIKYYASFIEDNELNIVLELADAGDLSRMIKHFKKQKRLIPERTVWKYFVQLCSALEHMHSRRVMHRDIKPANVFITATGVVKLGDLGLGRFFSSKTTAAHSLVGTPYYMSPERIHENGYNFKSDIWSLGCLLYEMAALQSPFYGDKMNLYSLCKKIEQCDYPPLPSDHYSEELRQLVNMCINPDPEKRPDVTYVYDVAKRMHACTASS
Sequence of Serine/threonine-protein kinase Nek6 (Homo sapiens) (Q9HC98 whole entry): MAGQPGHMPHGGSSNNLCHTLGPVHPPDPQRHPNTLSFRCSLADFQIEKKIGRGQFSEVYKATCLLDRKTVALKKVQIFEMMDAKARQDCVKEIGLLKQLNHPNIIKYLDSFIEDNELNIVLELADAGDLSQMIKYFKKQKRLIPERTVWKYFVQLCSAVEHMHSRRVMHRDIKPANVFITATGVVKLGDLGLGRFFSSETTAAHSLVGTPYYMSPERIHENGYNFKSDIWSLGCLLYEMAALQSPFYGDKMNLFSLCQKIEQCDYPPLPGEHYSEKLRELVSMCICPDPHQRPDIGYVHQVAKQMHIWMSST
Sequence of Casein kinase II subunit alpha (Homo sapiens) (P68400 whole entry, looked up): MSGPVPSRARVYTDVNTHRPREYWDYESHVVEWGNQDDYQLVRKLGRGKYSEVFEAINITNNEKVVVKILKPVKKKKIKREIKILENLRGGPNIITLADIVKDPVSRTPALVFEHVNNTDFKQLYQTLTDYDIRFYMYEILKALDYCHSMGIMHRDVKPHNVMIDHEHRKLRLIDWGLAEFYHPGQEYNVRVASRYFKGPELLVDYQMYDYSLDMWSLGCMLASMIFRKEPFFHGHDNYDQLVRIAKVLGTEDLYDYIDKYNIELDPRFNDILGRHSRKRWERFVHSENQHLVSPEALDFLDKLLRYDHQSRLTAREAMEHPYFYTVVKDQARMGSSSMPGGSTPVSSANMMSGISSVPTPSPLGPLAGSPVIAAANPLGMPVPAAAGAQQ
Sequence of Sphingosine kinase 1 (Homo sapiens) (Q9NYA1 whole entry): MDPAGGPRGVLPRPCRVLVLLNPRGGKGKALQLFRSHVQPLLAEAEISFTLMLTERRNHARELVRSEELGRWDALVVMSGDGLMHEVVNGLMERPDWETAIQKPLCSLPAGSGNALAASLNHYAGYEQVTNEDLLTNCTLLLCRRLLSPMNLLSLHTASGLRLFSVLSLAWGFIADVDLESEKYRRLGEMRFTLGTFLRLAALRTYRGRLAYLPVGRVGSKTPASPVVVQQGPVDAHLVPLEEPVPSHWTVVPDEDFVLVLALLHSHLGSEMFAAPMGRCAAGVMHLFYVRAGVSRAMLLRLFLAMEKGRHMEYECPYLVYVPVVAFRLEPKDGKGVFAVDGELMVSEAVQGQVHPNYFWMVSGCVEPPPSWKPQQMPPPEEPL

For `Cc1cccc2c1NC(=O)/C2=N\Nc1ccc(S(N)(=O)=O)cc1`, the inhibition – broadly, the change of the read-out against control, counted positive when it falls – was 1.88% in assay [1]; -0.11% in assay [2]; 0.27% in [3]; -0.53% in assay [4]; 0.34% in assay [5]; 2.87% in assay [6]. Also, the inhibition in [7] was determined as 0.58%; in [8] it was 2.93%; in assay [9], 3.79%; in [10], 3.32%; in assay [11] it was 3.85%; in assay [12] it was 1%. The inhibition is 3.8% in [13]; 2.64% in assay [14]; 2.64% in assay [15]; 2.04% in assay [16]; 1.65% in [17]; 2.43% in assay [18]. The inhibition came out at 2.36% in assay [19] and 4.06% in assay [20].
